According to the supplement of paper PMC10646978:
± gives the standard deviation.

Columns and labels:
Conditions in all cases: modulator concentration 10 µM
[1] = system: RAW-Dual (murine macrophage reporter line); assay: NF-kB reporter (SEAP) activity fold change vs agonist alone; higher = enhanced NF-kB activity
Method in brief: (§1)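 In 384-well plates holding 50 000 RAW-Dual murine macrophage reporter cells per well, compound at 10 μM final was pre-incubated for 1 hour at 37 °C, after which a PRR agonist was added overnight. Supernatant SEAP read with QUANTI-Blue at 620 nm absorbance reported NF-κB, and Lucia luciferase read with QUANTI-Luc luminescence reported IRF. Fold change values come from dividing each reporter signal by the mean of agonist-only control wells on the same plate, averaged over replicate plates with propagated errors.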

[2] = system: RAW-Dual (murine macrophage reporter line); assay: IRF reporter (Lucia luciferase) activity fold change vs agonist alone; higher = enhanced IRF activity
Method in brief: as §1

[3] = system: RAW-Dual (murine macrophage reporter line); assay: viability score (confluency relative to resting cells, overnight) (fraction); higher = more viable, active = viable (0.7 or more)
Method in brief: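 Two confluency masks, generated with IncuCyte software over all imaged wells, were applied to IncuCyte images of RAW-Dual macrophages. The cells, in 384-well plates, had been exposed overnight to 10 μM final compound. The viability score is confluency as a fraction of resting cells, and a compound met the cutoff only with both masks above 70% of resting cells.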

[4] = agonist: CpG ODN 1826 0.5 ug/mL

SMILES	NF-kB reporter [1, 4]	NF-kB reporter ([1]; agonist: LPS 0.1 ug/mL)	NF-kB reporter ([1]; agonist: MPLA […])	IRF reporter ([2]; agonist: 3'3'-cGAMP 10 ug/mL)	IRF reporter ([2]; agonist: LPS 0.1 ug/mL)	IRF reporter ([2]; agonist: MPLA […])	viability score [3]
COc1cc2nc(N3CCN(C(=O)C4CCCO4)CC3)nc(N)c2cc1OC.Cl.O.O (centres undefined)	0.675 ± 0.12	0.937 ± 0.069	0.863 ± 0.052	0.963 ± 0.029	1.09 ± 0.094	1.16 ± 0.2	0.996 (active)
CCc1cc2c(-c3ccccc3)cc(=O)oc2cc1OC(C)=O	0.702 ± 0.12	1.09 ± 0.088	0.886 ± 0.085	0.974 ± 0.069	1.07 ± 0.3	1.07 ± 0.21	1 (active)
O=C(NC1CC2CCC1C2)c1ccccc1 (centres undefined)	0.907 ± 0.09	0.994 ± 0.081	0.972 ± 0.046	1.02 ± 0.11	1.01 ± 0.13	0.869 ± 0.15	0.995 (active)
Cc1ccc(OCCOc2ncnc3ccccc23)c(Cl)c1	1.02 ± 0.11	1.02 ± 0.078	1.23 ± 0.049	0.916 ± 0.094	1 ± 0.12	0.875 ± 0.18	1 (active)
N[C@H](Cc1ccccc1)C(=O)O	0.958 ± 0.074	1.05 ± 0.052	0.958 ± 0.025	0.895 ± 0.076	0.988 ± 0.049	1.11 ± 0.14	1 (active)
COc1ccc(CN(CCN(C)C)c2ccccn2)cc1 [Prestw-289]	0.902 ± 0.068	1.08 ± 0.11	1.01 ± 0.026	0.976 ± 0.11	0.912 ± 0.1	0.848 ± 0.066	0.993 (active)
CCOc1nc2cccc(C(=O)O)c2n1Cc1ccc(-c2ccccc2-c2nc(=O)o[nH]2)cc1	1.29 ± 0.17	1.14 ± 0.32	1.12 ± 0.073	0.886 ± 0.042	1.41 ± 0.38	1.31 ± 0.12	1 (active)
C#Cc1cccc(Nc2ncnc3cc(OCCOC)c(OCCOC)cc23)c1.Cl	0.511 ± 0.11	0.348 ± 0.047	0.233 ± 0.014	0.292 ± 0.03	0.143 ± 0.039	0.0986 ± 0.027	0.853 (active)
O=[N+]([O-])c1ccc(C=Nc2sc3c(c2-c2nc4ccccc4s2)CCCC3)cc1	0.94 ± 0.059	0.955 ± 0.059	0.983 ± 0.057	0.94 ± 0.04	1.2 ± 0.12	0.93 ± 0.089	1 (active)
CCc1ccccc1N(CC(=O)Nc1ccc(Cl)cc1C)S(C)(=O)=O	0.842 ± 0.087	1.05 ± 0.068	0.893 ± 0.047	0.88 ± 0.12	1.08 ± 0.14	0.876 ± 0.18	1 (active)
Cc1ccc(S(=O)(=O)Nc2cc(-c3c(O)ccc4ccccc34)c(O)c3ccccc23)cc1	0.941 ± 0.073	0.994 ± 0.076	1.16 ± 0.11	0.337 ± 0.015	0.808 ± 0.047	0.611 ± 0.075	0.956 (active)
COc1cccc(C2Nc3ccccc3-c3nnc(SC)nc3O2)c1OCC(=O)O (centres undefined)	0.989 ± 0.099	0.988 ± 0.054	0.864 ± 0.082	1.03 ± 0.068	1.65 ± 0.11	1.24 ± 0.076	1 (active)
CCOc1ccccc1OCCOCCOc1ccc(Br)cc1Cl	0.905 ± 0.051	0.9 ± 0.13	1.22 ± 0.044	0.876 ± 0.034	0.979 ± 0.088	1.02 ± 0.12	0.992 (active)
Clc1ccc(CN2CCN(c3ncnc4scc(-c5cccs5)c34)CC2)cc1	0.489 ± 0.028	1.28 ± 0.1	1.25 ± 0.074	1.16 ± 0.072	1.66 ± 0.12	1.51 ± 0.14	0.997 (active)
CN1C2CCCC1CC(NC(=O)c1nn(C)c3ccccc13)C2.Cl (centres undefined)	0.712 ± 0.31	0.879 ± 0.044	0.984 ± 0.069	0.873 ± 0.034	1.13 ± 0.16	1.03 ± 0.19	0.998 (active)
FC(F)(F)c1ccc(CNc2ccc(Cc3c[nH]c4ncc(Cl)cc34)cn2)cn1	0.154 ± 0.011	0.281 ± 0.028	0.378 ± 0.02	0.0391 ± 0.0019	0.335 ± 0.13	0.202 ± 0.083	0.978 (active)
Cn1cc(-c2cc(CNC(=O)c3cncc(F)c3)ccn2)cn1	1.12 ± 0.074	1.09 ± 0.1	0.964 ± 0.033	0.966 ± 0.039	0.973 ± 0.046	1.04 ± 0.2	0.995 (active)
O=C(CSC1CC(=O)N(c2ccc(C(=O)O)cc2)C1=O)Nc1ccc(F)cc1 (centres undefined)	0.998 ± 0.081	0.967 ± 0.14	1.52 ± 0.53	0.578 ± 0.021	1.25 ± 0.15	1.38 ± 0.22	1.01 (active)
O=C(NNC(=O)c1sc2cc(F)ccc2c1Cl)Nc1ccc(Cl)cc1	1.02 ± 0.081	0.995 ± 0.086	1.05 ± 0.053	0.926 ± 0.15	1.02 ± 0.048	1.12 ± 0.091	1 (active)
Clc1ccc(Nc2nnc(Cc3ccncc3)c3ccccc23)cc1 [Prestw-1358]	0.987 ± 0.056	1.07 ± 0.069	0.85 ± 0.07	0.785 ± 0.028	1.08 ± 0.069	1.1 ± 0.11	0.997 (active)
CN(C)c1ccc(C2N(C)c3ccccc3N2C)cc1	1.2 ± 0.19	1.69 ± 0.13	2.19 ± 0.2	0.939 ± 0.031	1.88 ± 0.23	1.94 ± 0.25	0.858 (active)
COC(=O)C(NC(=O)C(C)(C)C)C12CC3CC(CC(C3)C1)C2 (centres undefined)	0.96 ± 0.075	0.892 ± 0.067	0.934 ± 0.094	1.06 ± 0.058	1.38 ± 0.23	1.49 ± 0.3	1.02 (active)
CC(=NOCCCl)C(C)=NOCCCl	0.946 ± 0.078	1.05 ± 0.13	1.21 ± 0.042	0.909 ± 0.15	1.07 ± 0.045	1.59 ± 0.2	0.585 (inactive)
O=c1c2c([nH]c3c(-c4cccc5ccccc45)cnn13)CCCC2	1.02 ± 0.095	1.07 ± 0.067	0.913 ± 0.062	0.987 ± 0.027	1.47 ± 0.23	1.09 ± 0.2	1.01 (active)
Nc1nonc1C(=O)NN=Cc1cc(Br)c(O)c(Br)c1	1.05 ± 0.085	1.01 ± 0.076	1.03 ± 0.054	0.938 ± 0.11	1.08 ± 0.12	1.05 ± 0.23	0.997 (active)
O=C(CCC1CCCC1)Nc1cccc(F)c1	0.986 ± 0.059	1.08 ± 0.12	0.959 ± 0.029	0.999 ± 0.045	1.03 ± 0.091	1.12 ± 0.25	1 (active)
O=C(NC(=S)Nc1ccc2[nH]c(=O)[nH]c2c1)c1ccc(F)cc1	0.943 ± 0.095	1.03 ± 0.066	0.933 ± 0.064	0.927 ± 0.032	1.26 ± 0.13	1.05 ± 0.16	1.01 (active)
